From PubChem BioAssay
Most compounds without a hit are left out; they make up all but 19% or so of the library.
BCR signal inh = blocks chronic active B-cell receptor signaling. 0.05% of 340,000 active. ABC-DLBCL IkBa-CBG/CBR reporter, luminescence ratio, 4 h. Potency, µM (highest dose often 46.1 µM), without a hit: at the top dose activity change, negative = inhibition, usual class: inhibitors. AID 493014; active means well fitted inhibition curve with a large enough effect in the signal ratio, with a control signal flat, not every such curve was filed as active; inconclusive means small, poorly fitted or top-dose-only effect, or effect the other way, or a change in a side signal; the % refers to the signal ratio;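 further: potency means the concentration at half of the fitted maximal effect; plate controls were basal doxycycline-induced cells for no effect and cells given 10 µM MG132 for full effect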
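TMD8 ABC-DLBCL cells carrying doxycycline-inducible green luciferase fused to IkappaBalpha plus unfused red luciferase were exposed to compounds (up to 46 uM) for 4 hrs at 37C. Activity came from the overlap-corrected green/red luminescence ratio.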
IL1B secr inh = blocks inflammasome-driven IL-1 beta release; THP-1 LPS/ATP IL-1B secretion, AlphaLISA, 16 h; stronger effect = lower value; activity change, % at 57.5 µM; 4.7% of 360,000 active; AID 743279; in the data active means activity change below about -50%; inconclusive means mostly about -30% to -49%; further: on the % scale 0 is the no-effect control and ±100 the full control effect
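Secreted IL-1B measured by AlphaLISA bead assay after 16 h compound exposure of THP-1 cells; compounds (final up to 57.5 uM) added 1 h before LPS (250 ng/mL) and ATP (1.25 mM) stimulation; lower signal means less secretion.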
MCF10A rerep = DNA re-replication induction in MCF 10a cells | MCF 10A DNA re-replication, Hoechst nuclear intensity, 48 h | Potency, µM (highest dose often 46.1 µM), for inactives: top-dose activity, positive = re-replication, most hits filed as activators | 2.9% of 350,000 active; further: potency means the concentration at half of the fitted maximal effect; % of control where 0% means no effect; nearly all actives have a fitted effect of over 50% in size
TDP1 cell noCPT = qHTS for Inhibitors of human tyrosyl-DNA phosphodiesterase 1 (TDP1): qHTS in cells in absence of CPT; DT40 Tdp1-/- hTDP1 cells, no CPT, ATP luminescence, 48 h; Potency, µM (doses to about 46.2 µM), inactives show top-dose activity change, negative = growth inhibition, hits mostly inhibitors; 15% of 420,000 active; AID 686978, 2013; further: potency means the concentration at half of the fitted maximal effect; on the % scale 0 is the no-effect control and ±100 the full control effect; nearly all actives have a fitted effect of over 55% in size
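Luminescent ATP content (CellTiter-Glo) served as the growth readout. Knockout chicken DT40 cells expressing human TDP1 were exposed to compounds without camptothecin for a minimum 48 hr at 37 °C.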
DT40 TDP1 CPT = DT40-hTDP1 cell growth loss with CPT. chicken DT40 Tdp1-/-;hTDP1 cells + 20 nM CPT, ATP luminescence, 48 h. Potency, µM (highest dose often 46.2 µM), without a hit: top-dose activity change, negative = growth inhibition, hits mostly inhibitors. 12% of 420,000 active. AID 686979; further: potency means the concentration at half of the fitted maximal effect; on the % scale 0 is the no-effect control and ±100 the full control effect; nearly all actives have a fitted effect of over 55% in size
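Cell growth measured by CellTiter-Glo luminescence after a minimum 48 h, 37 C compound exposure with 20 nM CPT in Tdp1-knockout DT40 cells stably expressing hTDP1, seeded 400/well; qHTS titration format.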
SW480 rerep = inducers of DNA re-replication in SW480 colon cancer cells; SW480 DNA re-replication, Hoechst DNA content imaging, 48 h; Potency, µM (doses to about 46.1 µM), for inactives: top-dose re-replication activation, most hits filed as activators; 1.8% of 340,000 active; AID 624297; further: potency means the concentration at half of the fitted maximal effect; % of control where 0% means no effect; nearly all actives have a fitted effect of over 55% in size
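SW480 cells exposed to compounds for 48 hr at 37 C, 5% CO2, then Hoechst-stained 40 min. Nuclear DNA content imaged by fluorescence scanning (405 nm excitation, 500-530 nm emission); re-replication scored as increased high-intensity nuclei.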
* marks the source's active call; other numbers are inactive results; [ ] = remark or other dose. Unless noted, the call rests on the fitted dose curve; in most records, active means well fitted curve in the direction sought with a large enough effect; inconclusive means small, poorly fitted or top-dose-only effect, or another doubt; inactive means no such curve, though single readings can be large; an effect the other way counts as inactive or inconclusive.

How did CC(C)(C)n1nnnc1C(c1cccc(C#N)c1)N1CCN2CCCC2C1 (configuration not stated) do in these assays?
BCR signal inh: 16%; IL1B secr inh: -8; MCF10A rerep: -11%; TDP1 cell noCPT: -6%; DT40 TDP1 CPT: -2%; SW480 rerep: -2%

What do the screens show for `Cc1cccc(N2CCN(C(=O)c3cc4c(=O)n(C)c5ccccc5c4n3C)CC2C)c1` (configuration not stated)?
IL1B secr inh: -24; MCF10A rerep: 6%; TDP1 cell noCPT: 9.2µM*; DT40 TDP1 CPT: 18µM*; SW480 rerep: 15%

What do the screens show for `CCCOc1ccc(F)cc1-c1cc(C(=O)Nc2ccc(OC)cc2OC)[nH]n1`?
IL1B secr inh: -13; TDP1 cell noCPT: 18µM*; DT40 TDP1 CPT: inconclusive

Results for C#CC(=O)N(c1cc(OC)ccc1OC)C(C(=O)NC1CCCC1)c1cccs1 (configuration not stated) ?
BCR signal inh: inconclusive; IL1B secr inh: -120*; MCF10A rerep: 26%; TDP1 cell noCPT: 2.1µM*; DT40 TDP1 CPT: 2.3µM*; SW480 rerep: 0.15µM*

Results for COc1ccccc1NC(=O)C1=C(C)Nc2nc(-c3ccco3)nn2C1c1cccc(C)c1 (configuration not stated) ?
TDP1 cell noCPT: inconclusive; DT40 TDP1 CPT: 18µM*

How did C[C@H]1CN([C@@H](C)CO)C(=O)CCCn2cc(nn2)CO[C@@H]1CN(C)S(=O)(=O)c1ccc(Oc2ccccc2)cc1 do in these assays?
IL1B secr inh: 4; TDP1 cell noCPT: -1%; DT40 TDP1 CPT: -22%

What do the screens show for `COC(=O)[C@H](Cc1ccccc1)NC(=O)N1CCCCCC1`?
BCR signal inh: 5%; IL1B secr inh: 1; MCF10A rerep: -4%; TDP1 cell noCPT: 11%; DT40 TDP1 CPT: -10%; SW480 rerep: -4%

What do the screens show for `CCCOc1ccc(C2C(=O)N(C3CCCCCC3)CC(=O)N2CCC)cc1OC` (configuration not stated)?
BCR signal inh: inconclusive; TDP1 cell noCPT: inconclusive; DT40 TDP1 CPT: 23µM*

How did COC(=O)CCCCCN1C(=O)NC(C2CC2)C(C(=O)OCc2ccccc2)=C1C (configuration not stated) do in these assays?
IL1B secr inh: 19; MCF10A rerep: 46%; TDP1 cell noCPT: 13µM*; DT40 TDP1 CPT: 16µM*; SW480 rerep: -3%

How did Cc1ccc(-c2cn3c(n2)sc2cc(C(=O)NC(C)C45CC6CC(CC(C6)C4)C5)ccc23)cc1 (configuration not stated) do in these assays?
TDP1 cell noCPT: -21%; DT40 TDP1 CPT: -15%

How did COc1ccc(CN=C2NN=C(c3cccc(OC)c3)CS2)cc1 do in these assays?
BCR signal inh: -23%; IL1B secr inh: 3; MCF10A rerep: inconclusive; TDP1 cell noCPT: inconclusive; DT40 TDP1 CPT: 17%; SW480 rerep: inconclusive

Results for CCC(C)NC(=O)Cn1cnc2sc(C)c(S(=O)(=O)N3CCN(c4ccccc4OC)CC3)c2c1=O (configuration not stated) ?
BCR signal inh: 3%; IL1B secr inh: 2; MCF10A rerep: 2%; TDP1 cell noCPT: -29%; DT40 TDP1 CPT: 8%; SW480 rerep: 14%

How did Cc1ccccc1OCC(=O)Nc1ccncc1 do in these assays?
BCR signal inh: -2%; IL1B secr inh: 10; MCF10A rerep: 11%; TDP1 cell noCPT: 16µM*; DT40 TDP1 CPT: inconclusive; SW480 rerep: -7%

Results for CCNc1ncc2nc(-c3cccc(C#N)c3)c(=O)n(C)c2n1 ?
TDP1 cell noCPT: -4%; DT40 TDP1 CPT: 4%

Results for COc1ccccc1NS(=O)(=O)c1cccc(NC(=O)c2cncc(Br)c2)c1 ?
BCR signal inh: 4%; IL1B secr inh: -21; MCF10A rerep: inconclusive; TDP1 cell noCPT: 18µM*; DT40 TDP1 CPT: inconclusive; SW480 rerep: 24%

What do the screens show for `COC(=O)c1ccccc1C(=O)N1CCOc2ccc(CN3CCN(c4ccccn4)CC3)cc2C1`?
TDP1 cell noCPT: -11%; DT40 TDP1 CPT: 2%[9.04 µM]

How did CCOC(=O)CC1(C)Sc2ccccc2N1S(=O)(=O)c1ccc(C)cc1 (configuration not stated) do in these assays?
IL1B secr inh: -1; TDP1 cell noCPT: inconclusive; DT40 TDP1 CPT: inconclusive

Results for C=CCc1cccc(/C=N/NC(=O)CNc2ccccc2)c1O ?
IL1B secr inh: 89; MCF10A rerep: 13%; TDP1 cell noCPT: 5.2µM*; DT40 TDP1 CPT: 21µM*; SW480 rerep: 13µM*

Results for COc1ccc(CCNC(=O)C2CC(c3ccc([N+](=O)[O-])cc3)=NO2)cc1 (configuration not stated) ?
BCR signal inh: inconclusive; IL1B secr inh: 21; MCF10A rerep: 2%; TDP1 cell noCPT: inconclusive; DT40 TDP1 CPT: 6.5µM*; SW480 rerep: -10%

How did O=C(Nc1cccc(Br)c1)c1ccc(CN2CCc3ccccc3C2)cc1 do in these assays?
BCR signal inh: inconclusive; IL1B secr inh: 0; MCF10A rerep: 26µM*; TDP1 cell noCPT: 16µM*; DT40 TDP1 CPT: inconclusive; SW480 rerep: 18µM*

How did COc1ccc(-c2nc3cc(C)c(Br)c(C)n3c2Cc2ccsc2)cc1OC do in these assays?
IL1B secr inh: 4; TDP1 cell noCPT: inconclusive; DT40 TDP1 CPT: inconclusive

Results for O=c1cc(N2CCCCC2)c(-c2ccccc2)nn1Cc1ccc(Cl)cc1 ?
BCR signal inh: -2%; IL1B secr inh: -27; MCF10A rerep: 16µM*; TDP1 cell noCPT: inconclusive; DT40 TDP1 CPT: inconclusive; SW480 rerep: inconclusive

What do the screens show for `CCOC(=O)c1ccc(NC(=O)Cc2ccc(-n3c(CC)nc4cccnc43)cc2)cc1`?
TDP1 cell noCPT: 26µM*; DT40 TDP1 CPT: 18µM*

Results for O=S1(=O)C[C@H](N2CC[C@@H](O)C2)[C@@H](COCc2ccccc2)N1 ?
IL1B secr inh: 11; TDP1 cell noCPT: 13%; DT40 TDP1 CPT: 4%

Results for O=C(Nc1ccc(Cl)cn1)c1ccc(-c2ccc(Cl)c(Cl)c2)o1 ?
IL1B secr inh: -3; MCF10A rerep: 18µM*; TDP1 cell noCPT: -22%; DT40 TDP1 CPT: -13%; SW480 rerep: 1%

What do the screens show for `CCCCC(=O)N(C)c1c(CC)nc2c(OCc3cccc(Cl)c3)cccn12`?
IL1B secr inh: -5; TDP1 cell noCPT: 23µM*; DT40 TDP1 CPT: inconclusive
